Rab9 promoter act – activates the Rab9 promoter | Huh7 Rab9 promoter-luciferase reporter, luminescence, 24 h | Potency, µM (series often up to 9.22 µM), for inactives: top-dose activation, negative = inhibition, most hits filed as activators | 320,000 tested, 2.8% active | AID 485297; also: % of control where 0% means no effect; nearly all actives have a fitted effect of over 60% in size
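Rab9 promoter-driven luciferase in stably transfected Huh7 cells; 1500 cells/well rested 2 h, exposed to compound in DMSO for 24 h at 37 °C, 5% CO2. Luminescence read 10 min after adding luciferase reagent at ambient temperature.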
ELG1 genotox – inducers of genotoxicity in HEK293T ELG1-luciferase cells; Potency, µM (series often up to 46 µM), for inactives: at the highest dose activity change, positive = activation, actives largely listed as activators; 330,000 tested, 1.3% active; AID 504466; HEK293T ELG1-luciferase reporter, luminescence, 16 h; also: % of control where 0% means no effect; nearly all actives have a fitted effect of over 60% in size
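HEK293T cells expressing luciferase-tagged ELG1 were exposed to compound or DMSO vehicle for 16 hr at 37 °C and 5% CO2. Luciferase activity was then measured with ONE-Glo after 30 min at room temperature.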
NPC1 promoter act – activators of NPC1 promoter. 320,000 tested, 2.4% active. Potency, µM (series often up to 9.22 µM), for the others: at the top dose activation, actives largely listed as activators. Huh7 NPC1 promoter luciferase reporter, 24 h; also: % of control where 0% means no effect; nearly all actives have a fitted effect of over 60% in size
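Readout is luciferase luminescence, reflecting NPC1 promoter activation in stably transfected Huh7 cells after 24 h compound exposure at 37 °C in reduced-serum medium with 10% FBS.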
ELG1 repair inh – blocks ELG1-dependent DNA repair in HEK293T cells. Potency, µM (highest dose often 46.1 µM), for inactives: at the top dose activity change, negative = inhibition, usual class: inhibitors. HEK293T ELG1-luciferase reporter, luminescence, 16 h; DNA damage induced by 5-fluorouridine. 330,000 tested, 2.3% active. AID 504467; also: % is scaled to controls: 0 for no effect and ±100 for the full control effect; nearly all actives have a fitted effect of over 55% in size
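Cells (2,000 per well) received 5-fluorouridine plus test compound or DMSO and were incubated 16 hr at 37 °C, 5% CO2. Luciferase activity was read by luminescence 30 min after ONE-Glo addition; signal suppression marked inhibition of damage-induced ELG1 function.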
FLuc modulator – counter-screen for miR-21 project: firefly luciferase inhibitors or activators; P08659; purified FLuc, Km substrates, luminescence inhibition; Potency, µM (highest dose often 57.5 µM), for the others: top-dose activity change, negative = inhibition, most hits filed as inhibitors; 360,000 tested, 6.9% active;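 also: plate controls were vehicle for no effect and reference inhibitor for full effect; nearly all actives have a fitted effect of over 55% in size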
Target sequence (P08659 whole entry, looked up): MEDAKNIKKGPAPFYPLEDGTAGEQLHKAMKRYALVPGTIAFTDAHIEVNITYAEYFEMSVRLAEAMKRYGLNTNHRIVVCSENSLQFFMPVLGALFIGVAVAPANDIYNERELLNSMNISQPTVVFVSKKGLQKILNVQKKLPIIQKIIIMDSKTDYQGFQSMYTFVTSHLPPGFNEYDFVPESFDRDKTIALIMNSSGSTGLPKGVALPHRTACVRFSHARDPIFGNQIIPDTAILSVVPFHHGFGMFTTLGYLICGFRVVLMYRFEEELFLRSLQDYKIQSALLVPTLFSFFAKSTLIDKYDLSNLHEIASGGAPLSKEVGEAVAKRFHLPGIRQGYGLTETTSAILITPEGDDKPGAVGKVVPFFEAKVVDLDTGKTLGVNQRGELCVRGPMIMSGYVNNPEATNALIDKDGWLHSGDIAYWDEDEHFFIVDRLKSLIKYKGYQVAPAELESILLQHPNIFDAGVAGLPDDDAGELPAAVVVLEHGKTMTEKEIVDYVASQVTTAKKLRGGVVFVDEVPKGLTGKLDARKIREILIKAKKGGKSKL
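Purified P. pyralis luciferase, 10 nM final, with Km-level 10 uM D-luciferin and 10 uM ATP in 50 mM Tris acetate pH 7.5, 10 mM Mg acetate, 0.01% Tween-20, 0.05% BSA; 6-point qHTS titration about 60 µM downward; luminescence read.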
SMN2 splice up – increases expression of the SMN2 splice variant. Potency, µM (highest dose often 46.1 µM), inactives show top-dose activity change, positive = activation, hits mostly activators. HEK293 SMN2-luciferase splicing reporter, luminescence, 30-36 h. 210,000 tested, 2.8% active; also: % of control where 0% means no effect; nearly all actives have a fitted effect of over 55% in size
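HEK293 cells carry an SMN2 minigene-luciferase reporter in which exon 7 inclusion puts luciferase in frame. Cells were seeded at 2000 cells/well, attached for 10-12 hours, then exposed to compounds for 30-36 hours at 37C before ONE-Glo luminescence.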
The depositor's hits bear a star; ? = inconclusive; / = not tested or not shown; [ ] = remark or other dose. The list is not random: actives were taken first. Their share in the collection is about 9.2%. Calls follow the shape of the dose curve; as a rule, active = well fitted curve in the direction sought with a large enough effect; inconclusive = small, poorly fitted or top-dose-only effect, or another doubt; inactive = no such curve, though single readings can be large; an effect the other way counts as inactive or inconclusive. Potency is read from the fitted curve at half-maximal effect.

SMILES | Rab9 promoter act | ELG1 genotox | NPC1 promoter act | ELG1 repair inh | FLuc modulator | SMN2 splice up
COc1ccccc1-c1c(C(F)(F)F)oc2cc(OCC(=O)Nc3cc(C)ccc3C)ccc2c1=O | -5% | 3% | -5% | -1% | 3% | /
O=C(CN1CCc2ccccc2C1)Nc1ccc(F)cc1 | -3% | 0% | -6% | 2% | 3% | /
O=C(N/N=C/c1cccc(F)c1)NC1CCCCC1 | 24% | 17% | 15% | ? | ? | 30%
Oc1ccc(Cl)cc1C=Nc1ccccc1Br | 0% | 0% | 0% | -3% | -14% | -5%
COc1ccc(C(=O)Nc2cccc(C(=O)N/N=C/c3ccc(OC)cc3OC)c2)cc1 | 4µM* | 1% | ? | ? | 1.9µM* | /
Cc1nc2ccc(NC(=O)Cc3cccc(F)c3)cc2s1 | 30% | 12% | 21% | ? | 19µM* | 27%
COc1ccccc1Nc1nc(-c2cccs2)cs1 | ? | ? | 13% | ? | 4.8µM* | 11µM*
CC(C)(c1ccccc1)c1ccc(OCc2ccc(C(=O)O)o2)cc1 | 1.1µM* | ? | 2.8µM* | ? | 27µM* | /
Cc1nc(N2CCN(S(=O)(=O)c3ccccc3)CC2)c2c3c(sc2n1)CC(C)CC3 (stereo not given) | -5% | -13% | 0% | ? | -7% | -27%
COc1ccc(-c2nc(C3CCCCC3)no2)cc1OC | 2µM* | ? | ? | ? | 15µM* | 23%
Cc1nc2c(C)cccn2c1/C(O)=C1\C(=O)C(=O)N(CCN(C)C)C1c1ccccc1 (stereo not given) | -2% | 1% | 0% | 8% | -2% | /
Cc1ccccc1Nc1nc(N2CCOCC2)nc(N2CCOCC2)n1 | -4% | 0% | 1% | ? | 1% | /
CC1CN(c2nc3ccccc3cc2-c2ccccc2)CC(C)O1 (stereo not given) | 8% | 0% | 11% | -3% | -12% | -22%
CC(Oc1ccc2c3c(c(=O)oc2c1)CCCC3)C(=O)NCC(O)c1ccccc1 (stereo not given) | -1% | 1% | 1% | -3% | -11% | /
CCn1c(SCC(=O)Nc2nccs2)nnc1-c1ccc(C)cc1 | 1% | -3% | -2% | -8% | -6% | -4%
Cc1cc(C)c2c(CC(=O)Nc3ccc(S(=O)(=O)Nc4nc(C)cc(C)n4)cc3)coc2c1 | / | / | / | / | ? | 23%
Cc1ccc(NC(=O)CO/N=C/c2ccc(N(C)C)cc2)cc1 | 0% | 6% | 8% | 12% | 15µM* | -17%
OCCNc1c2ccccc2nc2c(F)c(F)c(F)c(F)c12 | -28% | -18% | -18% | ? | -2% | 10%
COc1ccccc1CC(=O)N1CCC(CCC(=O)NC2CC2)CC1 | 0% | -4% | 19% | 8% | 2% | /
O=C(CSc1ncc(S(=O)(=O)c2ccc(Br)cc2)c(=O)[nH]1)NCc1ccccc1Cl | / | / | / | / | 9.5µM* | -3%
COC(=O)c1ccc(COc2ccccc2/C=C(\C#N)C(=O)Nc2ccc(C)cc2)cc1 | 2.8µM* | 21µM* | ? | ? | 8.5µM* | -41%
COc1ccc(/C=N/OCC(=O)Nc2nc3ccccc3s2)cc1OC | -8% | 4% | 0% | -4% | -17% | -25%
N#C/C(=C\c1cn(CCOc2ccccc2F)c2ccccc12)C(=O)NCc1cccs1 | 7% | 6% | -5% | 14% | 1% | -11%[1.84 µM]
N/C(=N\OC(=O)c1cccnc1)c1ccc(Cl)cc1Cl | ? | ? | 12% | ? | ? | 13%
O=C(CN1C(=O)NC2(CCCC2)C1=O)Nc1cc(Cl)ccc1N1CCOCC1 | 1% | 2% | -2% | 13% | 0% | /
COc1ccc(C(=O)NNC(=O)CCC(=O)Nc2cc(C)on2)cc1 | 2% | 2% | -2% | -2% | ? | 8%
COCc1cc(C)nc(SCC(=O)Nc2nc(C)cs2)c1C#N | 0.71µM* | ? | 0.63µM* | ? | 12µM* | /
Cc1ccc2nc(C)cc(Nc3ccc([N+](=O)[O-])cc3)c2c1 | -18% | 5.8µM* | -21% | ? | 1% | -108%
Cc1nc2ccccc2n1CC(=O)NCc1ccccc1 | -24% | ? | -9% | -14% | -3% | /
Cc1ccccc1NC(=O)c1onc2c1CCCC2 | 2.5µM* | ? | 4.5µM* | ? | 6µM* | ?
